Experimental data from ChEMBL document CHEMBL4513216, “Probing the Open Global Health Chemical Diversity Library for Multistage-Active Starting Points for Next-Generation Antimalarials” (ACS Infect Dis, 2020).
About 8,600 (12%) of roughly 69,000 compounds showed an effect of 50% or more. Only a selection was taken, and strong results are over-represented in it overall.

These compounds were tested on Plasmodium berghei (assay: Screen against P. berghei liver stage (PbLuc), transformed with Luciferase, at 10uM). Conditions: tested at 10 uM.
Type: functional, HepG2
`CCc1ncc2c(n1)CN(Cc1nc(-c3ccccn3)no1)CC2` gave an INHIBITION of 47.1%.
With `Cc1cc(C(=O)CN2CCN(c3ncccn3)CC2)c(C)n1C(C)C` the INHIBITION was 26.4%.
`COCCOc1ncccc1C(=O)N1CCCCC1c1nccs1` (stereo not drawn) was tested, and the INHIBITION was -38.7%.
Work on `CCc1ccc(NC(=O)C(C)Nc2cccc3c2OCCO3)cc1` (stereo not drawn) yielded an INHIBITION of 21.3%.
In the case of `CN1C(=N)NC(=O)/C1=C/c1ccc(-c2ccc(Br)cc2)o1`, the INHIBITION is reported as 10.1%.
`COCCNC(=O)Cn1cc(NC(=O)c2cccc(Cl)c2Cl)cn1` gave an INHIBITION of -3.83%.
Compound `COCC(=O)N1CCO[C@H]2[C@H](OCc3cccnc3)CC[C@@H]21` has an INHIBITION of -15.7%.
`Cc1nc(CN2CCOCC3(CCN(c4cccnc4)CC3)C2)cs1` showed an INHIBITION of 14.4%.
`Cc1[nH]c(=O)[nH]c(=O)c1CN1CCCC(CCc2ccccc2)C1` (stereo not drawn) gave an INHIBITION of -38.2%.
Compound `CSc1ccc(CNC(=O)Cc2c(C)n[nH]c2C)cc1` has an INHIBITION of 21.8%.
`O=C(NCc1cccc(F)c1)NCC(O)c1cccc(F)c1` (stereo not drawn) was tested, and the INHIBITION was -21.5%.
`NCC1CCCCN1Cc1cc(O)c2cccc(F)c2n1` (stereo not drawn) showed an INHIBITION of 44.7%.
With `CN(C)S(=O)(=O)N1CCC2(COCc3cnc(NCC4CC4)nc32)C1` (stereo not drawn) the INHIBITION was 62.8%.
With `O=C(NCc1nn(-c2ccccc2)c2c1CCC2)NC1CCOCC1` the INHIBITION was -6.11%.
Work on `CN(C)c1ncc(NS(=O)(=O)c2ccc(OC(F)(F)F)cc2)cn1` yielded an INHIBITION of 51.6%.
Compound `C=Cn1ncc(CN2C[C@@H]3C[C@@H](O)CN3C[C@@H]2Cc2ccccc2)c1C` has an INHIBITION of 42.6%.
`CCOC(=O)N1CCc2ccccc2C12CCNCC2` gave an INHIBITION of 50.4%.
`Cc1nc(C(=O)N2CCCC2c2noc(C3CC3)n2)c[nH]1` (stereo not drawn) gave an INHIBITION of 31.8%.
With `CCOc1cc(C(=O)N2CCCC(c3nc(C)c(C)s3)C2)ccn1` (stereo not drawn) the INHIBITION was 48.4%.
In the case of `COc1ccccc1C1CNC(=O)c2nc(-c3ncc[nH]3)[nH]c2C1` (stereo not drawn), the INHIBITION is reported as 1.81%.
`O=C1CC(c2ccc(F)cc2)c2cnn(C3CCCC3)c2N1` (stereo not drawn) was tested, and the INHIBITION was 70.2%.
`CC(C)NC(=O)N1CCOC2(CCCN(c3ncccc3F)C2)C1` (stereo not drawn) gave an INHIBITION of 2.58%.
`CC(C)(C)n1ncc2c1NC(=O)CC2c1cccc(F)c1` (stereo not drawn) was tested, and the INHIBITION was 89.4%.
`CCOCC1CN(Cc2ccoc2)Cc2nn(CC3CC3)cc21` (stereo not drawn) showed an INHIBITION of -19.4%.
`Cc1ccc(CN2CCC3(CC2)CN(c2ccccc2)C(=O)CO3)o1` showed an INHIBITION of 68.4%.
With `Cc1cnc(NCCCN2CCCCC2CO)nc1` (stereo not drawn) the INHIBITION was 20.8%.
Compound `COc1ccccc1CC(=O)N1CCC(OCc2cccnc2)CC1` has an INHIBITION of -37.2%.
Compound `COc1cccc(S(=O)(=O)CCN2CCN(CC(F)F)CC2)c1` has an INHIBITION of 28.2%.
With `Cc1ccccc1OCC(O)CN1CCC(Cn2cccn2)CC1` (stereo not drawn) the INHIBITION was 17.5%.
`CCCn1c(C)c(CC(=O)N(C)CCO)c2c1CC(C)(C)CC2=O` gave an INHIBITION of 48.1%.
`CS(=O)(=O)NC[C@]12COC[C@H]1CN(C(=O)N1CCCC1)C2` showed an INHIBITION of 21.3%.
In the case of `CSCC(C)NS(=O)(=O)c1ccc(C)c(N(C)C)c1` (stereo not drawn), the INHIBITION is reported as -37.7%.
`O=C1CN(Cc2cn(CC3CCCN(C4CCSCC4)C3)nn2)CCN1` (stereo not drawn) gave an INHIBITION of 54.5%.
With `CCc1nc2n(n1)CC(NCC1=Cc3ccc(OC)cc3OC1)CC2` (stereo not drawn) the INHIBITION was 32.3%.
Work on `O=S(=O)(NC1CCC12CCN(CC1CC1)CC2)c1ccccc1` (stereo not drawn) yielded an INHIBITION of 26%.
Work on `Cc1nc(NCC2CC2)nc2c1COCC21CCN(C(=O)C(C)(C)C)C1` (stereo not drawn) yielded an INHIBITION of 49.7%.
Work on `CN(C(=O)c1ccccc1N(C)S(C)(=O)=O)c1ccc(C(C)(C)C)cc1` yielded an INHIBITION of 31.2%.
`COc1c(CNC2CCC(O)CC2)c(C(C)C)nn1C` (stereo not drawn) gave an INHIBITION of -18.8%.
For `COc1ccccc1CC(=O)N1CCCC(CNS(C)(=O)=O)C1` (stereo not drawn), the INHIBITION was 4.623%.
`COCC(=O)NCC1CCC(c2nnc(-c3ccncc3)o2)CC1` (stereo not drawn) showed an INHIBITION of 13.7%.
Work on `c1ccc(C2CCCN(c3ncnc4c3CCNC4)CC2)cc1` (stereo not drawn) yielded an INHIBITION of 83.9%.
For `CC(N)C(=O)N1CCC(Oc2cccc(C(F)(F)F)c2)CC1` (stereo not drawn), the INHIBITION was 26.6%.
`CCC[C@H]1CN(CCS(C)(=O)=O)C[C@@H]1NC(=O)c1cccnn1` was tested, and the INHIBITION was -25.2%.
Work on `CSc1nccc(NCc2cc3n(n2)CCCN(C(=O)C2CCC2)C3)n1` yielded an INHIBITION of 15.9%.
In the case of `Cc1nc(CN2C(=O)CC[C@@H]3[C@H]2CCN3C(=O)NC2CC2)cs1`, the INHIBITION is reported as 38.7%.
`CCCn1ccnc1-c1nccn1CCn1cnnc1` gave an INHIBITION of 50.5%.
Compound `Cc1ccc(NCCCNC(=O)C2CC3(CCNCC3)CN2C)nc1` (stereo not drawn) has an INHIBITION of 37.1%.
Compound `c1cc(CCNc2ncnc3c2CCN(Cc2ccoc2)CC3)ccn1` has an INHIBITION of 12.8%.
For `Cc1nc(N2CCOCC2)nc2c1CCN(C(=O)N1CCCC1)CC2`, the INHIBITION was 39.5%.
For `CC(C)c1cc(-c2cnn(C)c2C2CC2)c(C#N)c(N)n1`, the INHIBITION was -14.3%.
In the case of `Cn1cc(C(=O)N[C@@H]2CN(Cc3cccs3)[C@@H]3CCCO[C@@H]32)cn1`, the INHIBITION is reported as 15.1%.
With `O=C(c1ccoc1)N1CCCC2(CCC(=O)N2Cc2ccncc2)C1` (stereo not drawn) the INHIBITION was 51.2%.
`O=C(NCC(c1ccccc1)N1CCOCC1)Nc1cn[nH]c1` (stereo not drawn) gave an INHIBITION of -113%.
In the case of `CO[C@@H]1CCN(Cc2ccccn2)[C@@H]2CN(Cc3ccco3)C[C@@H]21`, the INHIBITION is reported as 20.9%.
`CC1(C)Oc2ccc(S(=O)(=O)NCCCn3ccnc3)cc2NC1=O` showed an INHIBITION of 17.4%.
Compound `Cc1noc([C@@H]2C[C@H]3OCC[C@H]3N(S(=O)(=O)N(C)C)C2)n1` has an INHIBITION of -13%.
`COc1ccc(CC(=O)N2CCC(Nc3ccc(C)nn3)CC2)cc1` gave an INHIBITION of -16%.
For `Cc1ccccc1-n1c(O)cc(C)c(C#N)c1=O`, the INHIBITION was 3.84%.
Work on `Cc1cc(C(=O)N2CCC3(CCN3Cc3ccc(F)cc3)C2)no1` (stereo not drawn) yielded an INHIBITION of -6.05%.
`COc1ccc(-n2cc3nc(N)[nH]cc-3c2=O)cc1` gave an INHIBITION of 28.4%.
For `COc1cccc(N2CCN(Cc3nccn3C(C)C)CC2=O)c1`, the INHIBITION was 59.5%.
For `NC(CNS(=O)(=O)Cc1cccc2cccnc12)c1ccccc1` (stereo not drawn), the INHIBITION was 29%.
`CC(C)(CNC1CCCN(Cc2ccccn2)C1)CN1CCOCC1` (stereo not drawn) gave an INHIBITION of 33%.
`COc1ccc(NC(=O)Cc2c(C)nn(C)c2C)cc1F` was tested, and the INHIBITION was 47.3%.
`CCn1ncc(CN2CCC(c3ncc(Cl)cc3S(C)(=O)=O)CC2)c1C` showed an INHIBITION of 20.57%.
Work on `COCC1COCCC12CCN(C(=O)COc1ccccc1)CC2` (stereo not drawn) yielded an INHIBITION of -10.3%.
Compound `Cc1cc(CN(C)C(=O)NC2CCN(Cc3ccccn3)CC2)no1` has an INHIBITION of -26.6%.
In the case of `O=C(c1cc[nH]n1)N1CCc2ccc(S(=O)(=O)N3CCOCC3)cc2C1`, the INHIBITION is reported as 26.5%.
`COc1cc(CNCc2c(C)nn(C)c2N(C)C)ccc1C` was tested, and the INHIBITION was 30.8%.
`Cc1cnc(CN(C)C2CCN(CC(=O)Nc3nncs3)C2)o1` (stereo not drawn) was tested, and the INHIBITION was 20.9%.
In the case of `Cc1oc(-c2ccsc2)nc1CN1CCCC(c2ccnn2C)C1` (stereo not drawn), the INHIBITION is reported as 66.3%.
In the case of `O=C1NCc2ccccc2CC12CCN(Cc1ccccc1Cl)CC2`, the INHIBITION is reported as 36.6%.
Compound `CCC1(CC)Cc2ccccc2-c2nc(NCCO)[nH]c(=O)c21` has an INHIBITION of 64%.
In the case of `COCCC(=O)N1CCC(c2ccc3c(NC(C)C)n[nH]c3n2)C1` (stereo not drawn), the INHIBITION is reported as -36.4%.
`CSc1ccc(C(O)CNS(=O)(=O)C2CC2)cc1` (stereo not drawn) was tested, and the INHIBITION was 44.9%.
`CN1CCN(Cc2cn3c(n2)CN(Cc2ccncc2)CC3)CC1` was tested, and the INHIBITION was 82.9%.
`COC(=O)c1cc(C(=O)N2CCN(C)CC2)n(-c2ccccc2)n1` gave an INHIBITION of 30.2%.
`Cn1cnnc1C1CCN(C(=O)c2cc(-c3ccccc3)on2)CC1` gave an INHIBITION of 51%.
In the case of `Cc1nc(COC(=O)c2cccnc2C)no1`, the INHIBITION is reported as 32%.
Compound `Fc1ccccc1CC1CCN(Cc2ccccn2)CC1` has an INHIBITION of 45.2%.
`CCN(CC)Cc1ccc(C(=O)NC2CCc3cc(Br)ccc32)o1` (stereo not drawn) showed an INHIBITION of 36.7%.
`COCCN(C)C[C@@H]1CCC[C@@H]2CN(c3ncccn3)C[C@@H]21` was tested, and the INHIBITION was 26%.
For `CCNC(=O)C1CCCN(c2ccc(C#N)cc2C(F)(F)F)C1` (stereo not drawn), the INHIBITION was 26.3%.
`CCNC(=O)[C@@H]1C[C@H](NC(=O)c2cncnc2C)CN1Cc1ccsc1` was tested, and the INHIBITION was 22.6%.
With `COc1ccc(C(C)Nc2nc3c(C)nn(C)c3c(=O)n2C)cc1` (stereo not drawn) the INHIBITION was -45.2%.
For `CC(C)NC(=O)Nc1ccc(CS(C)(=O)=O)cc1`, the INHIBITION was 28.3%.
`CC(O)c1cn(CC2CCN(C(=O)c3cscn3)CC2)nn1` (stereo not drawn) showed an INHIBITION of 30.3%.
Compound `CCNC(=O)[C@@H]1C[C@H](N)CN1Cc1ccc(Sc2ccc(C)cc2)o1` has an INHIBITION of 67.5%.
Work on `CC(C)n1c(=O)[nH]c2cn(-c3ccc(Cl)cc3)c(=O)n21` yielded an INHIBITION of -10.1%.
Compound `Cn1ccnc1CN1CCO[C@H]2C(CNC(=O)c3ccco3)CC[C@@H]21` (stereo partly drawn) has an INHIBITION of 16.9%.
In the case of `Cc1noc(C)c1-c1nc(C2CCCN(C(=O)C(C)C)C2)ccc1CO` (stereo not drawn), the INHIBITION is reported as 48.1%.
`Cc1cc(CN2CCC(N(C)Cc3noc(C4CC4)n3)C2)no1` (stereo not drawn) was tested, and the INHIBITION was 33.3%.
`CC(C)c1cc(=O)[nH]c(-c2ccccc2CN2CCCC2C)n1` (stereo not drawn) gave an INHIBITION of 31.8%.
`Cc1nc(CN2CCCC(N(C)CC3(O)CCCCC3)C2)no1` (stereo not drawn) gave an INHIBITION of -3.2%.
With `CC1CN(C)c2ccccc2N(C(=O)c2ccc(=O)n(C)c2)C1` (stereo not drawn) the INHIBITION was 31.8%.
For `Cc1cccc(CN2CCc3nnc(CN4CCCC4=O)n3CC2)n1`, the INHIBITION was 35.7%.
In the case of `CCSc1nnc(CCNC(=O)OC(C)(C)C)o1`, the INHIBITION is reported as -17.3%.
`O=C1CCCN1c1cccc(CNCc2nc(C3CC3)no2)c1` was tested, and the INHIBITION was 29.6%.
In the case of `Cn1cc(CNCC2(N3CCCCC3)Cc3ccccc3C2)cn1`, the INHIBITION is reported as 78.1%.
Work on `Cc1cc(C(=O)N2CCc3ncnc(-c4cnn(C)c4)c3CC2)no1` yielded an INHIBITION of 0.618%.
`COC1CCCN(C(=O)NCCCF)C1` (stereo not drawn) gave an INHIBITION of 55.5%.
`COc1cccc(CCNS(=O)(=O)c2ccc(NC(C)=O)cc2)c1` gave an INHIBITION of 22.9%.
`O=C(NC1CCN(c2ncccn2)CC1)c1cc2c([nH]c1=O)CCC2` showed an INHIBITION of -46.5%.
Compound `Cc1nc(-c2cccnc2)ncc1C(=O)N1CCCCC(N)C1` (stereo not drawn) has an INHIBITION of 55.6%.
Work on `N#CC1CCCN(C(=O)Cn2ncc(N3CCCC3)cc2=O)C1` (stereo not drawn) yielded an INHIBITION of 44.9%.
For `Cc1ccsc1[C@@H]1CCN(C(=O)c2ccc(-c3cc[nH]n3)cc2)C[C@H]1O`, the INHIBITION was 16.1%.
With `COc1ccc(C(=O)N2C[C@@H](O)[C@H](NCc3cnc(C)cn3)C2)cc1` the INHIBITION was 35.15%.
In the case of `COCC(=O)N1CCN(CCn2cccn2)c2nc(C)ccc2C1`, the INHIBITION is reported as 21.4%.
